MARV entry inh – Marburg virus entry inhibition. Potency, µM (top dose mostly 37.8 µM), inactives show top-dose activity change, negative = inhibition, usual class: inhibitors. actives 1.8% (n = 300,000). AID 540276. Marburg virus pseudotyped entry inhibition, cell reporter; calls by dose curve; tested in HEK293 cells; further: potency means the concentration at half of the fitted maximal effect; on the % scale 0 is the no-effect control and ±100 the full control effect
Shiga inhibitor – Shiga toxin inhibition | actives 9.2% (n = 290,000) | Vero cells, Shiga toxin protein synthesis inhibition reporter | inhibition, % at 38.7 µM | AID 2315; in the data active means inhibition mostly above about 28%, no sharp cut-off; inactive means mostly below about 43%; further: 0% is about no effect
LASV entry inh – blocks Lassa virus binding to or entry into cells | Lassa virus pseudotype entry inhibition, cell reporter | Potency, µM (top dose mostly 37.9 µM), without a hit: at the top dose activity change, negative = inhibition, actives largely listed as inhibitors | actives 1.2% (n = 300,000) | AID 540256; calls by dose curve; tested in HEK293 cells; further: potency means the concentration at half of the fitted maximal effect; on the % scale 0 is the no-effect control and ±100 the full control effect; nearly all actives have a fitted effect of over 50% in size
Pf growth 96h – inhibits malaria parasite growth, 96 h; actives 6.9% (n = 320,000); Potency, µM (titrated, usually from 28.7 µM), for the others: top-dose activity change, negative = inhibition, most hits filed as inhibitors; AID 504834; P. falciparum luciferase reporter growth, 96 h; further: potency means the concentration at half of the fitted maximal effect; on the % scale 0 is the no-effect control and ±100 the full control effect
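Two-generation exposure (96 h) targets delayed-death phenotype. Reporter parasites carrying integrated firefly luciferase, in red cells at 2% hematocrit and 0.05% parasitemia final, kept at 37 C, 5% CO2; luminescence loss indicates inhibition.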
CHX counter-1 – affects cycloheximide protein synthesis inhibition readout, counter-screen | cell reporter, cycloheximide protein synthesis inhibition counterscreen | max response, % | actives 12% (n = 300,000) | AID 2314; in the data active means max response mostly above about 13%, no sharp cut-off; inactive means mostly below about 14%; further: read at 38.3 µM for the half of the compounds with a filed dose; 0% is about no effect
Pf growth 48h – inhibits P. falciparum growth in the first generation, 48 h; P. falciparum luciferase growth in erythrocytes, 48 h; Potency, µM (titrated, usually from 28.7 µM), inactives show top-dose activity change, negative = inhibition, actives largely listed as inhibitors; actives 5.9% (n = 310,000); AID 504832; further: potency means the concentration at half of the fitted maximal effect; on the % scale 0 is the no-effect control and ±100 the full control effect
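First compound was added to culture medium, then infected red cells at 0.1% parasitemia and 2% hematocrit (final). After incubation at 37 C under 5% CO2, luciferase detection reagent was dispensed and light output recorded.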
CHX counter-2 – counter-screen for Shiga toxin inhibitors: cycloheximide protein synthesis block; shares compounds with Shiga inhibitor; Cycloheximide counterscreen, protein synthesis reporter, Shiga toxin assay; Potency, µM (series often up to 38.3 µM), for the others: top-dose activity (activation), actives largely listed as activators; actives 3% (n = 510); AID 2318; calls by dose curve; further: potency means the concentration at half of the fitted maximal effect; 0% is about no effect
* hit, by the source's call; [ ] = dose if it differs, or a comment. A selection: hits, their analogues and other compounds. The true share with any hit is near 19%. Unless noted, the call rests on the fitted dose curve; in most records, active means well fitted inhibition curve with a large enough effect; inconclusive means small, poorly fitted or top-dose-only effect, or another doubt; inactive means no such curve, though single readings can be large or run the other way.

What do the screens show for `COc1ccccc1-c1nnc(SCC(=O)Nc2ccc(Cl)cc2Cl)o1`?
MARV entry inh: -1%; Shiga inhibitor: 9; LASV entry inh: 6%; Pf growth 96h: 35%; CHX counter-1: -1; Pf growth 48h: 6%

How did CSc1nc2cc3c(cc2n1C(=O)c1ccc(C)cc1)OCCO3 do in these assays?
MARV entry inh: 8%; Shiga inhibitor: 80*; LASV entry inh: 6%; Pf growth 96h: 97%; CHX counter-1: 7; Pf growth 48h: 58%; CHX counter-2: inconclusive

Results for COc1ccc(CNCC(=O)Nc2sccc2C#N)cc1 ?
MARV entry inh: 16%[46.1 µM]; Shiga inhibitor: 52*; LASV entry inh: 12%; Pf growth 96h: 11%; CHX counter-1: 13; Pf growth 48h: 13%; CHX counter-2: 2%

How did CC(C)NC(=O)c1ccc(OC2CSC2)cc1 do in these assays?
MARV entry inh: -12%; Shiga inhibitor: 29*; LASV entry inh: -10%; Pf growth 96h: 34%; CHX counter-1: -3; Pf growth 48h: 17%; CHX counter-2: inconclusive

What do the screens show for `O=C(Cn1ncc2c(=O)oc3ccccc3c21)N(Cc1ccco1)C1CCCCC1`?
Shiga inhibitor: 48*; Pf growth 96h: inconclusive; CHX counter-1: 1; Pf growth 48h: 3%; CHX counter-2: -2%

Results for Cc1cccc(C(=O)NNC(=O)c2ccccc2)c1 ?
MARV entry inh: inconclusive; Shiga inhibitor: active; LASV entry inh: 27%; Pf growth 96h: 34%; CHX counter-1: 8; Pf growth 48h: 41%; CHX counter-2: inconclusive

Results for COc1nc(N/N=C/c2ccccc2F)nc(N2CCCCC2)n1 ?
MARV entry inh: 16%; Shiga inhibitor: 14; LASV entry inh: -3%; Pf growth 96h: 49%; CHX counter-1: 5; Pf growth 48h: -2%

What do the screens show for `COc1ccc(CN2CCN(Cc3cccc(Oc4ccccc4)c3)CC2)c(OC)c1OC`?
MARV entry inh: inconclusive; Shiga inhibitor: -2; LASV entry inh: inconclusive; Pf growth 96h: -7%; CHX counter-1: -5; Pf growth 48h: -30%

What do the screens show for `CCCCc1nnc(SCC(=O)Nc2nccs2)n1CC`?
Shiga inhibitor: -12; Pf growth 96h: 44%; CHX counter-1: 1; Pf growth 48h: -12%

Results for COc1cccc(-c2noc(CCC(=O)NCCc3ccccc3)n2)c1 ?
Shiga inhibitor: 49*; Pf growth 96h: 10%; CHX counter-1: 11; Pf growth 48h: 9%; CHX counter-2: 8%

Results for FC(F)(F)c1cc(-c2ccccc2)nc(N2CCCCC2)n1 ?
MARV entry inh: -2%; Shiga inhibitor: -19; LASV entry inh: -2%; Pf growth 96h: -27%; CHX counter-1: -1; Pf growth 48h: 19%

Results for CC(=O)Nc1c(S(=O)(=O)c2ccccc2)c2nc3ccccc3nc2n1Cc1ccccc1 ?
MARV entry inh: -7%; Shiga inhibitor: -8; LASV entry inh: -25%; Pf growth 96h: 268%; CHX counter-1: -3; Pf growth 48h: inconclusive

How did CC[N+](CC)(CCO)CCCN1C(=O)C2CC=C(Cl)CC2C1=O (stereo unspecified) do in these assays?
MARV entry inh: 0%[46.1 µM]; Shiga inhibitor: 143*; LASV entry inh: 0%; Pf growth 96h: 47%; CHX counter-1: 3; Pf growth 48h: -12%; CHX counter-2: -3%

Results for Cc1nc2cc(NS(=O)(=O)c3ccccc3F)ccc2s1 ?
Shiga inhibitor: 9; Pf growth 96h: 21%; CHX counter-1: 4; Pf growth 48h: 10%

What do the screens show for `Cc1ccc(S(=O)(=O)N2CCOCC2)cc1NC(=O)COC(=O)c1n[nH]c(=O)c2ccccc12`?
MARV entry inh: 5%; Shiga inhibitor: -13; LASV entry inh: -4%; Pf growth 96h: 15%; CHX counter-1: 4; Pf growth 48h: 3%

How did COc1ccc(NC(=O)NNC(=O)c2ccc3ccccc3c2O)c(OC)c1 do in these assays?
MARV entry inh: -19%[46.1 µM]; Shiga inhibitor: 27*; LASV entry inh: 14%[46.1 µM]; Pf growth 96h: 28%; CHX counter-1: -2; Pf growth 48h: -2%; CHX counter-2: 0%

Results for Cc1ccc(NC(=O)C(C)N=C2NS(=O)(=O)c3ccccc32)cc1 (stereo unspecified) ?
MARV entry inh: 13%; Shiga inhibitor: 35*; LASV entry inh: -1%; Pf growth 96h: 30%; CHX counter-1: 8; Pf growth 48h: -35%[5.75 µM]; CHX counter-2: -2%

Compound activity: PubChem BioAssay, National Center for Advancing Translational Sciences (NCATS)
